Here are results for 13 compounds from PubChem BioAssay (Tox21).

Test [1] can be described thus: qHTS assay to identify small molecule antagonists of the vitamin D receptor (VDR) signaling pathway - cell viability counter screen (AID 743225). Note: nearly all actives have a fitted effect of over 50% in size. Note: potency is the fitted concentration of half-maximal effect. In outline: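 Same-well multiplex: following 16 h treatment of HEK 293T cells carrying a UAS-driven beta-lactamase reporter with compound and agonist (3 nM final), and a 2 h FRET substrate step, CellTiter-Glo was added and luminescence read after 30 min.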
Background: qHTS replaces the single test concentration by a dilution series.

A short description of test [2]: qHTS assay to identify small molecule agonists of the NFkB signaling pathway - cell viability counter screen (AID 1159515; calls by dose curve; note: nearly all actives have a fitted effect of over 55% in size; note: potency is the fitted concentration of half-maximal effect). In outline: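 5 hr compound treatment of NFkB-bla ME-180 cells (2,000/well, seeded overnight beforehand), followed by reporter substrate for 1.5 hr. CellTiter-Glo added afterward; luminescence after 30 min RT.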
Test [3] can be described thus: qHTS assay to identify small molecule agonists of the endoplasmic reticulum stress response signaling pathway - cell viability counter screen (AID 1159517; calls by dose curve; note: nearly all actives have a fitted effect of over 50% in size; note: potency is the fitted concentration of half-maximal effect). In short, it runs like this: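 CellTiter-Glo was added to wells already read for beta-lactamase FRET, and luminescence was recorded 30 min later. Cells: ESRE-bla HeLa, 1,500 per well, compound exposure 5 hr at 37 C.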

Test [4] can be described thus: qHTS assay to identify small molecule antagonists of the retinoid-related orphan receptor gamma (ROR-gamma) signaling pathway - cell viability counter screen (AID 1159520). Note: nearly all actives have a fitted effect of over 50% in size. Note: potency is the fitted concentration of half-maximal effect. In outline:
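Tet-on ROR gamma CHO cells (1,000/well) were plated 4 hr, given compounds in DMSO for 2 hr at 37 C, then induced with 1 uM final doxycycline for 16 hr. Viability was read as ATP by CellTiter-Glo luminescence after 30 min.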

The nature of test [5]: qHTS assay to identify small molecule agonists of the AP-1 signaling pathway - cell viability counter screen (AID 1159525; calls by dose curve; note: nearly all actives have a fitted effect of over 55% in size). In outline: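 ME-180 AP-1-bla, 2500 cells/well, Opti-MEM + 0.5% dialyzed FBS; overnight 37 °C; cpd 15-pt titration, 5 h 37 °C; CellTiter-Glo 30 min RT; luminescence read; normalised to TOAB and DMSO controls.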
A short description of test [6]: qHTS assay to identify small molecule agonists of the AP-1 signaling pathway (AID 1159526; calls by dose curve).
Test [7] addresses Retinoic acid receptor RXR-alpha (Homo sapiens) (UniProt P19793). Put plainly: qHTS assay to identify small molecule agonists of the RXR signaling pathway (AID 1159527; calls by dose curve; note: nearly all actives have a fitted effect of over 35% in size; note: potency is the fitted concentration of half-maximal effect). In outline: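 Compounds in DMSO were added to RXR-alpha-UAS-bla HEK 293T cells kept in 2% charcoal-stripped serum, and incubated 16 hr at 37 C with 5% CO2. Reporter signal came from a 2 hr B/G FRET substrate step.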

The nature of test [8]: qHTS assay to identify small molecule agonists of the RXR signaling pathway - cell viability counter screen (AID 1159529). Note: nearly all actives have a fitted effect of over 50% in size. Note: potency is the fitted concentration of half-maximal effect. In short, it runs like this: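 Counter screen: CellTiter-Glo luminescence. Cells: RXR-alpha-UAS-bla HEK 293T. Medium: 2% charcoal-stripped FBS. Treatment: 16 h, 37 C. Reagent incubation: 30 min, RT.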
Test [9] is described as follows: qHTS assay to identify small molecule antagonists of the retinoic acid receptor (RAR) signaling pathway (AID 1159552; note: nearly all actives have a fitted effect of over 50% in size; note: potency is the fitted concentration of half-maximal effect). In short, it runs like this: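 Antagonism of retinol-induced RARE reporter activity was measured in C3RL4 cells. Exposure to compounds and 1 uM final retinol lasted 6 hr at 37 C, with luminescence as endpoint.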
Test [10] is described as follows: qHTS assay to identify small molecule agonists of the retinoic acid receptor (RAR) signaling pathway (AID 1159553). Note: potency is the fitted concentration of half-maximal effect. In outline: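 Activation of retinol signaling was monitored via a RARE luciferase reporter in C3RL4 cells. After 6 hr compound treatment at 37 C, detection reagent was added for 30 min at room temperature before luminescence reading.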
A short description of test [11]: qHTS assay to identify small molecule antagonists of the estrogen related receptor (ERR) signaling pathway from Tox21 library - cell viability counter screen (AID 1224834). Note: nearly all actives have a fitted effect of over 30% in size. Note: potency is the fitted concentration of half-maximal effect. In short, it runs like this:
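CellTiter-Fluor fluorescence measured; ERR cells; 17.5 h compound incubation at 37 C; 30 min reagent step.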

The target of test [12] is Luciferin 4-monooxygenase (Photinus pyralis) (UniProt P08659). Put plainly: qHTS assay to identify small molecule inhibitors of firefly luciferase (AID 1224835). Note: nearly all actives have a fitted effect of over 25% in size. Note: potency is the fitted concentration of half-maximal effect. In short, it runs like this:
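Quantitative HTS format; KM concentrations of both substrates. Purified P. pyralis FLuc activity quantified from luminescence images.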

Test [13] can be described thus: qHTS assay to identify small molecule agonists of the vitamin D receptor (VDR) signaling pathway - cell viability counter screen (AID 743224). Note: nearly all actives have a fitted effect of over 50% in size. Note: potency is the fitted concentration of half-maximal effect. In outline:
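Here cell health was gauged by luminescent ATP detection (CellTiter-Glo, 30 min RT) in VDR-bla cells that had been incubated with test compounds for 16 h at 37C and 5% CO2.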

Test [14] addresses Nuclear receptor ROR-gamma (Homo sapiens) (UniProt P51449). Put plainly: qHTS assay to identify small molecule antagonists of the retinoid-related orphan receptor gamma (ROR-gamma) signaling pathway (AID 1159521; note: nearly all actives have a fitted effect of over 50% in size; note: potency is the fitted concentration of half-maximal effect). In short, it runs like this:
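Inducible-expression reporter assay: doxycycline (1 uM final) switched on RORγ in CHO cells bearing a ROR response element-luciferase construct, with test compounds present from 2 h beforehand. Decreased luminescence after 16 h defined antagonist activity.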

The nature of test [15]: qHTS assay to identify small molecule antagonists of the retinoid acid receptor (RAR) signaling pathway - cell viability counter screen (AID 1159551). Note: nearly all actives have a fitted effect of over 35% in size. Note: potency is the fitted concentration of half-maximal effect. In short, it runs like this:
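Seed C3RL4 cells; next day add compound, then retinol to 1 uM final; incubate 6 h at 37 C; add CellTiter-Glo; read luminescence after 30 min at RT.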

Test [16] can be described thus: qHTS assay to identify small molecule antagonists of the estrogen related receptor (ERR) signaling pathway (AID 1224819). In outline:
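qHTS in ERR cells, 2,000/well, 1536 format. Cpd (DMSO) added after 6 h settle, 18 h 37 C. One-Glo luminescence, 30 min RT.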

The nature of test [17]: qHTS assay to identify small molecule agonists of the estrogen related receptor (ERR) signaling pathway (AID 1224820). In outline: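 Cells: ERR line from NTP, 2,000/well. Pre-incubation 6 h, 37 C/5% CO2. Compound (DMSO) pin transfer, 18 h 37 C. One-Glo, 30 min RT, luminescence.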
The nature of test [18]: qHTS assay to identify small molecule agonists of the estrogen related receptor signaling pathway with the pleiotropic PPARgamma coactivator (PGC) (AID 1224823). In short, it runs like this:
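Steps: plate PGC/ERR cells at 2,000 cells/well; incubate 6 h, 37 C/5% CO2; pin-transfer compounds (DMSO); incubate 18 h, 37 C; add One-Glo; 30 min RT; read luminescence.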

Test [19] is described as follows: qHTS assay to identify small molecule antagonists of the estrogen related receptor signaling pathway with the pleiotropic PPARgamma coactivator (PGC) cell viability counter screen (AID 1224822;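 note: series mostly up to about 46 µM; viability read after 17.5 h compound exposure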). In short, it runs like this: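 Compounds in DMSO, with positive and negative controls, were applied to PGC/ERR cells (2,000/well) and left 17.5 h at 37 C before CellTiter-Fluor detection.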

Records with an inconclusive call do not appear. Active and inactive are the calls of the source. Unless noted, calls come from the whole dose curve; as a rule, active = well fitted curve in the direction sought with a large enough effect in the repeat runs; inconclusive = weak or mixed curves; inactive = no such curve, though single readings can be large; an effect the other way counts as inactive or inconclusive.

Chain of Luciferin 4-monooxygenase (Photinus pyralis) (P08659 whole entry, looked up): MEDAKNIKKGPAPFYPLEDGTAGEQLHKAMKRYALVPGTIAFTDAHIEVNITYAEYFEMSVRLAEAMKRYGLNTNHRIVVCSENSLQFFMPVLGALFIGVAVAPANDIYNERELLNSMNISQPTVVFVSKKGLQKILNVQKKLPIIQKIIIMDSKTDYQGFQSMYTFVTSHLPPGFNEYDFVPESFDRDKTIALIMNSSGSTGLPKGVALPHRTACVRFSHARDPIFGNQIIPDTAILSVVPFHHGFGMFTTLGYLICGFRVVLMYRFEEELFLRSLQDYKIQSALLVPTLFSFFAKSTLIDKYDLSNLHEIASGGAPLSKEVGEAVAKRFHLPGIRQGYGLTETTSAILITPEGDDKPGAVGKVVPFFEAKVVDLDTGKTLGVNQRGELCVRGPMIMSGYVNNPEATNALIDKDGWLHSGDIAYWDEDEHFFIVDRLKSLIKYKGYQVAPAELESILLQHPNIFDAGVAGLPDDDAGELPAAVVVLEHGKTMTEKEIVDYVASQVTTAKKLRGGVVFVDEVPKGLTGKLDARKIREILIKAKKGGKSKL
Chain of Retinoic acid receptor RXR-alpha (Homo sapiens) (P19793 whole entry, looked up): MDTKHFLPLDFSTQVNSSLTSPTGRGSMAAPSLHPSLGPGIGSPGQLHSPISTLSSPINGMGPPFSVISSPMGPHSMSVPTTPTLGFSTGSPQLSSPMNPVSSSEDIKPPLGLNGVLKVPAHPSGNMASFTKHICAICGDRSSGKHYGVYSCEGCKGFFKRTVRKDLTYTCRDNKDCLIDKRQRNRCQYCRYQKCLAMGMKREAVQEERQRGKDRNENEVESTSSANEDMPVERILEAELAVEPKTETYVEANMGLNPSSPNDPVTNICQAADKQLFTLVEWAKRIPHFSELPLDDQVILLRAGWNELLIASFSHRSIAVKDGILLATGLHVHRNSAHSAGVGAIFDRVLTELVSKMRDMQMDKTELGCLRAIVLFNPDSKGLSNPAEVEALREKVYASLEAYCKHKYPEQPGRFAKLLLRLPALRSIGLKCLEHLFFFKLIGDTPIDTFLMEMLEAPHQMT

Regarding `Nc1c(Cl)cc(Cl)cc1Cl`, the Potency entry in test [1], in [2], in test [3], in [4], in [5] and in test [6] was “inactive” in each case. The Potency result in test [8], in test [9], in test [10], in test [11] and in test [12] was “inactive” each time. For the same compound, the Potency in test [7] was 12.1 µM (active).
Take `CCCCCCCC/C=C/CCCCCCCC1=NCCN1CCO`: the Potency in [13] was 34.7 µM (active); in test [1], 34.7 µM (active); in test [2], 49 µM (active); in test [3], 43.6 µM (active); in [4] it was 68.6 µM (active); in test [14], 61.1 µM (active). Also, the Potency in test [8] was 49 µM (active); in test [15], 68.6 µM (active); in test [9], 61.1 µM (active); in test [11] it was 54.5 µM (active). The Potency result in test [12] is “inactive”.
As for `Oc1cccc2cc3cccc(O)c3c(O)c12`, the Potency result in test [13], in [1], in [2], in test [3], in test [4] and in [14] was “inactive” in each case. Moreover, the Potency result in test [8] and in test [11] was “inactive” each time. Besides, in [12], the Potency was 71.3 µM (active).
Turning to `Cc1c(C)c2c(c(C)c1O)CCC(C)(COc1ccc(CC3SC(=O)NC3=O)cc1)O2` (centres undefined), the Potency entry in [13], in [1], in test [2], in test [3], in test [4] and in test [5] was “inactive” throughout. Further, the Potency entry in test [6], in [8], in test [15], in test [11] and in [12] was “inactive” throughout.
On to `O=c1cccccc1O`, for which the Potency entry in test [1], in test [2], in test [3], in test [4], in test [5] and in test [7] was “inactive” in each case. For the same compound, the Potency result in test [8], in test [15], in [9] and in test [12] was “inactive” in each case.
Regarding `Cc1ccc(-n2nc(C(C)(C)C)cc2NC(=O)Nc2ccc(OCCN3CCOCC3)c3ccccc23)cc1`, the Potency entry in test [13], in [1], in [2], in test [3], in [4] and in test [5] was “inactive” throughout. Besides, the Potency result in test [6], in test [15] and in test [9] was “inactive” each time. Also, in test [10], the Potency was 18.8 µM (active).
In the case of `CN1CCC(Nc2ncc3ncnc(Nc4ccc(F)c(Cl)c4)c3n2)CC1`, the values for the Potency in test [1] and in test [11] were 21.3 µM (active) and 26.6 µM (active), respectively. Also, the Potency entry in test [2], in test [3], in [4], in test [5], in test [15] and in [12] was “inactive” each time.
For the compound `CC(C)n1nc(-c2cc3cc(O)ccc3[nH]2)c2c(N)ncnc21`, the Potency in test [13] was 15 µM (active); in test [3], 9.52 µM (active); in [4], 2.98 µM (active); in test [11], 1.33 µM (active). Also, the Potency entry in [1], in test [2], in [6] and in [12] was “inactive” throughout.
On to `Fc1ccc(C(c2ccc(F)cc2)N2CCN(C/C=C/c3ccccc3)CC2)cc1`, for which the Potency entry in test [2], in test [3], in test [5], in test [6], in [15] and in [9] was “inactive” throughout. Moreover, in [12], the Potency entry is “inactive”. Further, the Potency is 23.7 µM (active) in test [14], 19.6 µM (active) in test [16] and 26.6 µM (active) in [11]. Besides, the compound was classed as inactive in test [17] and in test [18].
`CC(C)C(C)(C)C(C)(C)C(C)(C)S`: the Potency entry in test [2], in test [3], in test [4], in [5], in test [8] and in [15] was “inactive” each time. Moreover, the Potency result in [19], in [11] and in test [12] was “inactive” throughout.
For the compound `C[C@@H]1C[C@H]2[C@@H]3CCC4=CC(=O)C=C[C@]4(C)[C@@]3(Cl)[C@@H](O)C[C@]2(C)[C@@]1(OC(=O)c1ccco1)C(=O)CCl`, the Potency entry in test [2], in [3], in test [5], in test [6], in test [15] and in test [12] was “inactive” in each case. Moreover, the Potency was 11.9 µM (active) in test [14] and 23.7 µM (active) in [11].
As to `CCCCN(CCCC)c1ccc(C(=O)c2ccccc2C(=O)O)c(O)c1`, the Potency result in test [2], in [14], in test [5], in test [6] and in test [12] was “inactive” throughout. The Potency in test [3] was 35 µM (active).
Regarding `Cn1cc(C(=O)[C@@H]2CCc3nc[nH]c3C2)c2ccccc21`, the Potency entry in test [13], in [1], in test [2], in test [3], in [4] and in [5] was “inactive” each time. Moreover, the Potency entry in test [15], in test [9], in [10] and in [11] was “inactive” throughout.
